This note sets out measurements from PubChem BioAssay.

The nature of this assay: compounds binding Alexa647 anti-His antibody – biochemical, small-molecule microarray, 635 nm fluorescence, artefact control for SMM control protein annotation, primary screen (AID 1128).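 Note: score merges feature fluorescence with signal-to-noise for each printed compound spot.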 The following applies: higher = more signal.
Take `COc1ccc([C@H]2OC[C@@H]3C[C@@H](Cc4ccccc4)C(=O)N32)cc1`: the composite z-score was 1.3. On to `COCCCNC(=O)[C@@H]1c2ccccc2C(=O)N(Cc2ccccc2Cl)[C@H]1c1ccc(CO)cc1`, for which the composite z-score came to 3.19. `O=C1C2C=CC(C(O)c3cccc4ccccc34)N(Nc3ccccc3F)C2C(=O)N1c1ccccc1` (stereo not given) had a composite z-score of 1.22. Next, `COC(=O)[C@@]1(CCS(=O)(=O)c2ccccc2)N=C(c2ccc(OCCCO)cc2)O[C@H]1c1ccccc1CN=[N+]=[N-]`: 2.29; `C=C[C@H](OC)[C@@H](OC(=O)Nc1ccc(OC)cc1)c1ccc(O)c(F)c1`: 2.08; `C=CCC(OC(C)=O)[C@@H]1[C@@H](N(Cc2ccc(-c3ccccc3)cc2)C(=O)c2cccc3ccccc23)c2cc(OCCCO)ccc2N1C(=O)c1ccc(-c2ccccc2)cc1` (stereo not given in full): -0.722. Then `C=CCOC(=O)[C@H]1[C@@H]2C(=O)O[C@@H](c3ccccc3)[C@@H](c3ccccc3)N2[C@@H](c2ccc(OCCOC(=O)[C@H]3C[C@H]4C(=O)N[C@@H](CCCC[N+](C)(C)C)C(=O)N4[C@H]3c3ccc(O)cc3)cc2)[C@]12C(=O)Nc1ccc(I)cc12`, with 1.24; and `COC(=O)[C@@]1(Cc2ccc(OC)cc2)[C@@H]2C(=CC(=O)[C@H]2CC(=O)C(=O)N2CCCC2)CN1C(=O)c1ccccc1`, with 1.47; and `C[C@H]1NC(=O)[C@@]23C(=O)N[C@@H](Cc4ccccc4)C2[C@H](C)[C@@]2(C)O[C@H]2C3/C=C/C/C=C\CNC(=O)[C@@H]2CCCN2C1=O` (stereo not given in full), with -0.224. Then `O=C(OCc1ccccc1)C1=CCC2c3[nH]c4ccccc4c3C(=O)C1N2S(=O)(=O)c1ccccc1[N+](=O)[O-]` (stereo not given), with 1.28; and `COC(=O)[C@@]1(Cc2ccc(OC)cc2)[C@H]2c3cc(C(=O)N4CCCC4)n(Cc4ccc(C)c(F)c4F)c3C[C@H]2CN1C(=O)c1ccccc1`, with 1.39. Take `C=CCOC(=O)[C@H]1[C@@H]2C(=O)O[C@@H](c3ccccc3)[C@@H](c3ccccc3)N2[C@@H](c2ccc(OCCOC(=O)[C@H]3C[C@H]4C(=O)N[C@@H](CCCCNC(C)=O)C(=O)N4[C@H]3c3cccc(OCCO)c3)cc2)[C@]12C(=O)Nc1ccccc12`: the composite z-score amounted to 2.14.

On to `CC(C)c1ccc(NN2C(C(O)c3ccc(B(O)O)cc3)C=CC3C(=O)N(c4ccccc4)C(=O)C32)cc1` (stereo not given), for which the composite z-score stood at 1.24. `CCCC=C(CCC)[C@@H](NC(=O)c1cccs1)c1ccc(C(F)(F)F)cc1` showed a composite z-score of 0.51.

For the molecule `COc1ccc(C#Cc2ccc3c(c2)[C@]2(C(=O)N3)[C@H](C(=O)Nc3nc4ccccc4s3)[C@H]3C(=O)O[C@H](c4ccccc4)[C@H](c4ccccc4)N3[C@@H]2c2ccc(O)cc2)cc1`, the composite z-score was found to be 0.973. Next, `CCCCCCc1nc(-c2cc(C)c(OC)c(C)c2)cc2c1[Si](C(C)C)(C(C)C)OC2`: -0.164. Next, `COCCOC(=O)N1C(=O)[C@@]2(c3cc(C#Cc4ccc(OC)cc4)ccc31)[C@H](c1ccccc1OCCO)N1[C@H](c3ccccc3)[C@H](c3ccccc3)OC(=O)[C@H]1[C@@H]2C(=O)NC[C@H](O)c1ccccc1`: 0.992. Next, `COC(=O)C(CC#Cc1ccc2c(c1)[C@]1(C(=O)N2)[C@H](c2ccc(OCCO)cc2)N2[C@H](c3ccccc3)[C@H](c3ccccc3)OC(=O)[C@H]2[C@@H]1C(=O)N1CCc2cc(OC)c(OC)cc2C1)C(=O)OC`: 0.857. `COCCOC(=O)N1C(=O)[C@@]2(c3cc(C#CCC(C(=O)OC)C(=O)OC)ccc31)[C@H](c1ccccc1OCCO)N1[C@H](c3ccccc3)[C@H](c3ccccc3)OC(=O)[C@H]1[C@@H]2C(=O)N1CCN(c2ncccn2)CC1` yielded a composite z-score of 0.762. For the molecule `O=C(c1ccccc1)N1C(=O)[C@]2(COC(c3ccc(OCCCO)cc3)=N2)Cc2ccccc21`, the composite z-score is 3.28. On to `COc1ccc([Si](C)(C)[C@@H]2[C@@H](CCO)O[C@]3(C(=O)N(Cc4ccc(N(C=O)c5ccccc5)cc4)c4ccccc43)[C@H]2C)cc1`, for which the composite z-score was found to be 0.297.

Turning to `O=C1c2ccccc2[C@](Cc2ccccc2I)(C(=O)NCC(F)(F)F)[C@H](c2ccc(CO)cc2)N1Cc1ccccc1Cl`, the composite z-score is -0.176.

In turn, `COCCOC(=O)N1C(=O)[C@@]2(c3cc(C#CCCO)ccc31)[C@H](C(N)=O)[C@H]1C(=O)O[C@H](c3ccccc3)[C@H](c3ccccc3)N1[C@@H]2c1ccc(O)cc1` gave a composite z-score of -0.0637. Then `C=C(CCCC)/C(=C/C[C@@H](OC(=O)c1ccncc1)c1ccc(OCCO)cc1)c1cc(C(=O)OC)ccc1OC`, with 0.551. `C=CCN1C(=O)[C@]2(O[C@H](CCn3cc([C@H](O)c4ccccc4)nn3)[C@@H]([Si](C)(C)c3ccc(OC)cc3)[C@@H]2C)c2ccccc21` yielded a composite z-score of -0.435. Next, `[N-]=[N+]=NCc1ccccc1[C@@H]1OC(c2ccc(OCCCO)cc2)=N[C@]1(Cc1ccccc1)C(=O)NCC(O)CO` (stereo not given in full): 1.9; `COc1cc2c(cc1OC)CN(C(=O)[C@H]1[C@@H]3C(=O)O[C@@H](c4ccccc4)[C@@H](c4ccccc4)N3[C@@H](c3ccc(O)cc3)[C@]13C(=O)Nc1ccc(C#CCCO)cc13)CC2`: 1.31; `C=CCNC(=O)[C@@H]1[C@H]2C(=O)O[C@H](c3ccccc3)[C@H](c3ccccc3)N2[C@H](c2ccccc2OCCO)[C@@]12C(=O)N(C(=O)OCCOC)c1ccccc12`: 0.439. As to `CC1(C)[C@@H]2CC(C(O)C3C=CC4C(=O)N(c5ccccc5)C(=O)C4N3Nc3ccc([N+](=O)[O-])cc3)=C[C@H]1C2` (stereo not given in full), the composite z-score was found to be 1.11. Then `C=CCNC(=O)[C@H]1[C@@H]2C(=O)O[C@@H](c3ccccc3)[C@@H](c3ccccc3)N2[C@@H](c2ccccc2OCCO)[C@]12C(=O)Nc1ccc(C#CCC(C(=O)OC)C(=O)OC)cc12`, with 1.46.

Molecule `O=C1C2C=CC(C(O)c3cc(C(F)(F)F)cc(C(F)(F)F)c3)N(n3cnnc3)C2C(=O)N1Cc1ccccc1` (stereo not given) registered a composite z-score of 0.955. Next, `COc1cc(NN2C(C(O)c3ccco3)C=CC3C(=O)N(c4ccccc4)C(=O)C32)cc(OC)c1OC` (stereo not given): 0.284; `CN(C)CCCCCCNC(=O)[C@@H]1C[C@@H]2C(=O)N[C@@H](Cc3ccccc3)C(=O)N2[C@@H]1c1ccc(O)cc1`: 2.45.

The molecule `CC(C)NC(=O)[C@@]1(c2ccc([N+](=O)[O-])cc2)CC(=O)N(C2CCCCC2)[C@@H]1c1ccc(CO)cc1I` yielded a composite z-score of -0.0568. The molecule `C=CC[C@]1(C(=O)NCc2ccccc2)N=C(c2ccc(OCCCO)cc2)O[C@H]1c1ccccc1N=[N+]=[N-]` registered a composite z-score of 2.39.
